Assay results as given in PubChem BioAssay (NCATS).
“And” between values parts separate entries of the source, which are not always exact repeats. Identical values can stand only once. Records with an inconclusive call do not appear. The source made the active and inactive calls. Calls come from the whole dose curve; as a rule, active = well fitted curve in the direction sought with a large enough effect; inconclusive = small, poorly fitted or top-dose-only effect, or another doubt; inactive = no such curve, though single readings can be large; an effect the other way counts as inactive or inconclusive.

Legend:
[1] = target: Cellular tumor antigen p53 (Homo sapiens) (UniProt P04637); assay: Primary qHTS for small molecule compounds that upregulate eGFP-tagged delta133p53alpha (in N-terminal) cells. (AID 2060322); settings: NCI-H358 eGFP-delta133p53alpha fluorescence, 24 h; activation: active compounds read high; note: nearly all actives have a fitted effect of over 75% in size; note: potency is the fitted concentration of half-maximal effect;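 for activation: series mostly up to about 56 µM; 0% = DMSO vehicle and 100% = reference activator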
In short: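 NCI-H358 cells pre-induced 24 h with 10 ng/ml doxycycline to express N-terminal eGFP-delta133p53alpha, then dosed 24 h at 37C without doxycycline; fixed, Hoechst-stained, GFP intensity by laser scanning cytometry, normalized to DMSO (0%) and 57.5 uM 5-azacytidine (100%).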

[2] = target: Aldehyde dehydrogenase, mitochondrial (Homo sapiens) (UniProt P05091); assay: qHTS for Inhibitors of the Aldehyde Dehydrogenase Family (ALDH2) Primary screen (AID 2061308);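 note: plate controls were vehicle for no effect and reference inhibitor for full effect; nearly all actives have a fitted effect of over 55% in size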
[3] = target: Retinaldehyde dehydrogenase 3 (Homo sapiens) (UniProt P47895); assay: qHTS for Inhibitors of the Aldehyde Dehydrogenase Family (ALDH1A3) Primary screen (AID 2061315);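 note: plate controls were DMSO vehicle for no effect and reference inhibitor for full effect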
[4] = BET inhibitor-based combinations targeting novel dependencies in MECOM-rearranged (r) AML: SET-2 cell line (AID 2202231); settings: SET-2 AML cells viability, CellTiter-Glo luminescence, 48 h; viability: active compounds read low, concentration not given here; note: nearly all actives have a fitted effect of over 35% in size; note: potency is the fitted concentration of half-maximal effect;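 for viability: plate controls were DMSO treated cells for no effect and wells without cells for full effect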
In short: (§1)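 Here, 11-point titrations of each agent were applied to 500 seeded cells and incubated 48 hr; CellTiter-Glo signal, scaled against DMSO and empty wells, was integrated as AUC, then Z-scored within the individual line.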

[5] = BET inhibitor-based combinations targeting novel dependencies in MECOM-rearranged (r) AML: MV-4-11 cell line (AID 2202233); note: nearly all actives have a fitted effect of over 45% in size; note: potency is the fitted concentration of half-maximal effect
In short: (§2)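 Normalized to DMSO and empty-well controls, the luminescence data from CellTiter-Glo after 48 hr drug exposure were fitted across 11 concentrations. Reported metrics are area under the dose-response curve and its Z-transformed form.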

[6] = BET inhibitor-based combinations targeting novel dependencies in MECOM-rearranged (r) AML: UCSD-AML1 cell line (AID 2202235); note: nearly all actives have a fitted effect of over 40% in size; note: potency is the fitted concentration of half-maximal effect
In short: as §2

[7] = BET inhibitor-based combinations targeting novel dependencies in MECOM-rearranged (r) AML: AML-191 cell line (AID 2202236; note: nearly all actives have a fitted effect of over 35% in size; note: potency is the fitted concentration of half-maximal effect)
In short: as §1

[8] = BET inhibitor-based combinations targeting novel dependencies in MECOM-rearranged (r) AML: HNT-34 cell line (AID 2202234); note: nearly all actives have a fitted effect of over 35% in size; note: potency is the fitted concentration of half-maximal effect
In short: as §2

[9] = BET inhibitor-based combinations targeting novel dependencies in MECOM-rearranged (r) AML: AML-194 cell line (AID 2202237; note: nearly all actives have a fitted effect of over 40% in size; note: potency is the fitted concentration of half-maximal effect)
In short: as §1

[10] = BET inhibitor-based combinations targeting novel dependencies in MECOM-rearranged (r) AML: OCI-AML3 cell line (AID 2202232); settings: Potency: OCI-AML3 viability; note: potency is the fitted concentration of half-maximal effect; nearly all actives have a fitted effect of over 35% in size
In short: as §1

Cellular tumor antigen p53 (Homo sapiens), sequence (P04637 whole entry, looked up): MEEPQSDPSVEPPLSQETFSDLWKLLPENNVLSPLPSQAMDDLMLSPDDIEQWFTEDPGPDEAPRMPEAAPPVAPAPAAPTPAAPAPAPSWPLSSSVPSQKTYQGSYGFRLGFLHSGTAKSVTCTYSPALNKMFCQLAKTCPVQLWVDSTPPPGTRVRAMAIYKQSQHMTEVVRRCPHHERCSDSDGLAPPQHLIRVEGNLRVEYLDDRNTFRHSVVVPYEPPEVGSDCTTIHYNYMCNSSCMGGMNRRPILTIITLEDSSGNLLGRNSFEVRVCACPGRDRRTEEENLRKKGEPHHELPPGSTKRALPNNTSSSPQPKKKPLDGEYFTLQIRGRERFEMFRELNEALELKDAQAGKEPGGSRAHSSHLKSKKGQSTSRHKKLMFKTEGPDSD

Cc1ccc(C(=O)Nc2ccc(Oc3cc4cnn(C)c4cc3-c3cn[nH]c3)c(F)c2)c(=O)n1-c1ccc(F)cc1
active: Potency [1] 15.1 µM | Potency [4] 11.8 µM | Potency [5] 5.3 nM | Potency [6] 5250 nM | Potency [7] 6.61 µM
inactive: Potency [2] | Potency [3]

Nc1ncnc2c1C(=O)N(c1ccc(C3CCC(CC(=O)O)CC3)cc1)CCO2 (stereo not given)
inactive: activation [1] 18.6% | Potency [2] | Potency [3] | viability [4] 105% | Potency [5] | Potency [8] | Potency [6] | Potency [7] | Potency [9]

Cc1c(Cn2c(C)nc3c(C(=O)O)cc(N4CCOCC4)cc32)cccc1C(F)(F)F
inactive: activation [1] -0.853% and -13.4% | Potency [2] | Potency [3] | viability [4] 98.9% | Potency [9]
active: Potency [5] 4680 nM | Potency [8] 5.9 µM | Potency [7] 4.68 µM

Cc1nc([C@](C)(O)CO)sc1-c1cnc(N)c(O[C@H](C)c2cc(F)ccc2-n2nccn2)c1
inactive: activation [1] -10.7% | Potency [2] | Potency [3]
active: Potency [4] 10.5 µM | Potency [8] 11.8 µM | Potency [6] 1320 nM | Potency [7] 0.833 µM | Potency [9] 1.18 µM

Cc1ncc(Cl)cc1NCc1ccc(C(=O)NC(CC2CCCC2)C(=O)NC2CC2)s1 (stereo not given)
inactive: activation [1] 3% | Potency [2] | Potency [3] | viability [4] 107%
active: Potency [5] 18600 nM | Potency [7] 5.9 µM

CCS(=O)(=O)N1CCN(c2ccc(Nc3ncc(C(N)=O)c(NC4CC4)n3)cc2)CC1
active: Potency [4] 4.17 µM | Potency [5] 417 nM | Potency [6] 372 nM | Potency [7] 4.68 µM | Potency [9] 4.68 µM
inactive: activation [1] 25.7% | Potency [2] | Potency [3]

O=C(Cc1ccc(-c2ccc(OCCN3CCOCC3)cc2)cn1)NCc1ccccc1
active: Potency [4] 0.166 µM | Potency [5] 118 nM | Potency [6] 118 nM | Potency [7] 0.0934 µM | Potency [9] 0.0934 µM
inactive: activation [1] 20.5% | Potency [2] | Potency [3]

Cn1cnc2c(F)c(Nc3ccc(Br)cc3F)c(C(=O)NOCCO)cc21
inactive: activation [1] 64.2% and -20.5% | Potency [2] | Potency [3] | viability [4] 26.2%
active: Potency [8] 0.0235 µM

CC[C@H](C)C(=O)O[C@H]1C[C@@H](C)C=C2C=C[C@H](C)[C@H](CC[C@@H]3C[C@@H](O)CC(=O)O3)[C@H]21
inactive: activation [1] -14.1% and 11.5% and 5.34% | Potency [2] | Potency [3] | viability [4] 109% | Potency [9]
active: Potency [5] 10500 nM | Potency [8] 5.9 µM | Potency [6] 9340 nM | Potency [7] 10.5 µM

Cc1cc(Nc2cc(CN3CCOCC3)c3nc(C)c(Cc4ccc(Cl)cc4F)n3n2)n[nH]1
inactive: Potency [2] | Potency [3]
active: Potency [1] 27.3 µM | Potency [4] 2.63 µM | Potency [5] 235 nM | Potency [8] 2.35 µM | Potency [6] 2350 nM | Potency [7] 0.742 µM | Potency [9] 1.48 µM

Cc1cc(CS(=O)(=O)c2ccccc2)cc(OCc2ccc(CN3CCC[C@@H]3CO)cc2)c1
active: Potency [5] 10500 nM | Potency [9] 18.6 µM
inactive: activation [1] 3.67% | Potency [2] | Potency [3] | viability [4] 87.8%

COc1cc2c(Nc3ccc(Cl)c(Cl)c3F)ncnc2cc1OCC1C[C@@H]2CN(C)C[C@@H]2C1 (stereo not given in full)
active: Potency [1] 13.5 µM and 19.3 µM | Potency [4] 23.5 µM and 20.9 µM | Potency [5] 5.9 µM and 5.25 µM | Potency [8] 1.05 µM and 1.18 µM | Potency [7] 14.8 µM and 10.5 µM | Potency [9] 13.2 µM and 10.5 µM
inactive: Potency [2] | Potency [3]

COc1cc(N2CCC(N3CCN(C)CC3)CC2)ccc1Nc1ncc(Cl)c(Nc2ccccc2P(C)(C)=O)n1
inactive: Potency [2] | Potency [3]
active: Potency [1] 3.01 µM | Potency [10] 742 nM | Potency [5] 18.6 nM | Potency [8] 0.934 µM | Potency [6] 742 nM

COc1cccc(OCCCN)c1-c1cc(Nc2cnc(C#N)cn2)n[nH]1
active: Potency [1] 26.9 µM | Potency [4] 0.059 µM | Potency [8] 0.059 µM | Potency [7] 0.0235 µM
inactive: Potency [2] | Potency [3]

CN(C)CCOc1cc(-c2cn[nH]c2)ccc1NC(=O)C1COc2ccccc2O1 (stereo not given)
inactive: activation [1] -38.5% and -11.6% | Potency [2] | Potency [3] | viability [4] 92.6% | Potency [8]
active: Potency [7] 5.9 µM
